Assay results taken from PubChem BioAssay.

System: Human papillomavirus type 1a protein E7 (residues 44-93)
Assay: small molecules binding HPV E7 44-93 – biochemical, small-molecule microarray, residues 44-93, 635 nm fluorescence, primary screen (AID 1108);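 also: E7 fragment applied at 1 µg/mL in TBST for 1 h at 4 C; score combines spot fluorescence with its signal to noise ratio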
Conditions: fluorescence 635 nm, higher = more signal

Row | Compound | composite z-score
1 | C=CCC(OC(C)=O)[C@@H]1[C@@H](N(Cc2ccc(-c3ccccc3)cc2)C(=O)Cc2ccc(OC)cc2)c2cc(OCCCO)ccc2N1C(=O)c1ccc2ccccc2n1 (stereo partly drawn) | -0.844
2 | COC(=O)C(CC#Cc1ccc2c(c1)[C@]1(C(=O)N2)[C@H](C(=O)NC[C@H](O)c2ccccc2)[C@H]2C(=O)O[C@H](c3ccccc3)[C@H](c3ccccc3)N2[C@@H]1c1ccc(OCCO)cc1)C(=O)OC | 1.45
3 | COc1ccc(C(O)C2C=CC3C(=O)N(c4ccccc4)C(=O)C3N2Nc2ccc([N+](=O)[O-])cc2)cc1OCc1ccccc1 (stereo not drawn) | 0.664
4 | CC(=O)NCCCC[C@@H]1NC(=O)[C@@H]2C[C@H](C(=O)NCCCCN(C)C)[C@H](c3ccc(O)cc3)N2C1=O | -0.989
5 | CC(C)C(=C=CC[C@H](O)c1cccc(OCCO)c1)C[C@H](O)COCc1ccccc1 | 0.0677
6 | CC(C)C(=C=CC[C@@H](O)c1ccccc1OCCO)C[C@@H](O)c1ccccn1 | 0.752
7 | O=C1O[C@@H](c2ccccc2)[C@@H](c2ccccc2)N2[C@@H](c3ccccc3OCCO)[C@]3(C(=O)Nc4ccc(C#CC5(O)CCCCCC5)cc43)[C@@H](C(=O)Nc3nc4ccccc4s3)[C@H]12 | 1.38
8 | C=CCN1C(=O)[C@]2(O[C@H](CCO)[C@@H]([Si](C)(C)c3ccc(OC)cc3)[C@@H]2C)c2cc(NC(=O)[C@H](C)O)ccc21 | 0.942

System: not listed separately
Assay: hepatitis C replication reporter changes, two-sided – Huh7 cells, luciferase reporter, HCV replication inhibitor project, primary screen (AID 1109);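 also: huh7 hepatoma cells harbouring a luciferase neomycin HCV replicon reporter; luciferase luminescence as measure of HCV replicon replication; test concentration not given here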
Conditions: Huh7 HCV replicon luciferase reporter, 48 h; higher = more signal

Row | Compound | z-score
9 | CCCN1C(=O)[C@@]2(CCC(=O)OC(C)(C)C)N=C(c3ccc(OCCCO)cc3)O[C@H]2c2ccccc21 | -2.75
10 | O=C(O)[C@H]1C[C@H]2C(=O)NCC(=O)N2[C@H]1c1ccc(O)cc1 | 1.81
11 | CC(C)c1ccc(NN2C(C(O)c3ccc(N(C)C)cc3)C=CC3C(=O)N(c4ccccc4)C(=O)C32)cc1 (stereo not drawn) | 1.61
12 | CCC[C@@H]1C=C(C(=O)O)[C@H](c2ccc(C)cc2)N1S(=O)(=O)c1ccc(C)cc1 | 0.641
13 | CC(C)c1ccc(NN2C(C(O)c3c(F)cccc3Cl)C=CC3C(=O)N(c4ccccc4)C(=O)C32)cc1 (stereo not drawn) | -0.242
14 | CC(C)=CCCC(C)=CC(O)C1C=CC2C(=O)N(c3ccccc3)C(=O)C2N1Nc1ccccc1 (stereo not drawn) | -0.517
15 | COCC1=C2[C@@H](CCc3ccccc3)OB(O)C[C@@H]2[C@@H]2C(=O)N(Cc3ccccc3)C(=O)[C@@H]2C1 | -0.895
16 | COC(=O)[C@@]1(Cc2ccc(OC)cc2)[C@H]2c3cc(C(=O)N4CCCC4)n(CCc4c[nH]c5cc(F)ccc45)c3C[C@H]2CN1C(=O)c1ccccc1 | -1.89
17 | CC(C)N1CC=CC23O[C@@H]4C=CCOC(=O)[C@@H]4[C@H]2C(=O)N(CCO)[C@@H]3C1=O (stereo partly drawn) | -0.0497
18 | COC(=O)C(CC#Cc1ccc2c(c1)[C@]1(C(=O)N2)[C@H](c2ccc(OCCO)cc2)N2[C@H](c3ccccc3)[C@H](c3ccccc3)OC(=O)[C@H]2[C@@H]1C(=O)NC[C@H](O)c1ccccc1)C(=O)OC | -1.39
19 | CC(C)NC(=O)[C@@]1(Cc2ccccc2I)c2ccccc2C(=O)N(Cc2ccccc2)[C@H]1c1ccc(CO)cc1 | -1.09
20 | CCOC(=O)C[C@H]1[C@H](OC(=O)Cc2ccc3c(c2)OCO3)[C@@H](NC(=O)c2ccc(-c3ccccc3)cc2)c2cc(OCCCO)ccc2N1C(=O)c1ccccc1 | -1.25
21 | CC(c1ccccc1)C(O)C1C=CC2C(=O)NC(=O)C2N1Nc1ccccn1 (stereo not drawn) | 0.355
22 | COc1ccc(C#Cc2ccc3c(c2)[C@]2(C(=O)N3)[C@H](c3ccc(O)cc3)N3[C@H](c4ccccc4)[C@H](c4ccccc4)OC(=O)[C@H]3[C@@H]2C(=O)NC[C@H](O)c2ccccc2)cc1 | -1.63
23 | O=C1O[C@H](c2ccccc2)[C@H](c2ccccc2)N2[C@H]1[C@@H](C(=O)O)[C@]1(C(=O)Nc3ccc(C#CC4(O)CCCCCC4)cc31)[C@H]2c1ccc(OCCO)cc1 | -1.77
24 | NCCCCCCNC(=O)[C@H]1C[C@H]2C(=O)NCC(=O)N2[C@H]1c1cccc(OCCO)c1 | -0.128
25 | C=CCOC(=O)[C@H]1[C@@H]2C(=O)O[C@@H](c3ccccc3)[C@@H](c3ccccc3)N2[C@@H](c2ccc(OCCOC(=O)[C@@H]3C[C@@H]4C(=O)NCC(=O)N4[C@@H]3c3ccc(O)cc3)cc2)[C@]12C(=O)Nc1ccccc12 | -1.34
26 | [N-]=[N+]=Nc1ccccc1C[C@]1(C(=O)NCCN2CCOCC2)N=C(c2ccc(OCCCO)cc2)O[C@H]1c1ccccc1 | -1.99

Row | Compound | z-score
27 | CC(C)N1C(=O)C[C@@](C(=O)NCc2ccccc2)(c2ccc([N+](=O)[O-])cc2)[C@H]1c1ccc(CO)cc1 | -0.0323
28 | O=C1OCCC/C=C\[C@H]2OC34C=CCN(Cn5nnc6ccccc65)C(=O)[C@H]3N(CCCCCO)C(=O)[C@@H]4C12 (stereo partly drawn) | 0.0311
29 | NCCCCCNC(=O)[C@H]1C[C@H]2C(=O)NCC(=O)N2[C@H]1c1cccc(OCCO)c1 | -0.786
30 | CN1C=C(C(=O)OCCS(C)(=O)=O)C(C(=O)OCCS(C)(=O)=O)=CC(CCCO)=CC1C1CC1 (stereo not drawn) | -0.552
31 | COCCOC(=O)N1C(=O)[C@@]2(c3cc(C#CC4=CCCCC4)ccc31)[C@H](C(=O)NC[C@H](O)c1ccccc1)[C@H]1C(=O)O[C@H](c3ccccc3)[C@H](c3ccccc3)N1[C@@H]2c1ccc(O)cc1 | -1.84
32 | CCCCCCCCCCC(O)C1C=CC2C(=O)N(Cc3ccccc3)C(=O)C2N1n1cnnc1 (stereo not drawn) | -1.2
33 | Cc1ccccc1C(O)C1C=CC2C(=O)N(C)C(=O)C2N1N1CCCCC1 (stereo not drawn) | -0.18
34 | CC(=O)NCCCC[C@@H]1NC(=O)[C@@H]2C[C@H](C(=O)NCCCCCCNC(=O)CS)[C@H](c3ccc(O)cc3)N2C1=O | 0.391
35 | C=CCOC(=O)[C@H]1[C@@H]2C(=O)O[C@@H](c3ccccc3)[C@@H](c3ccccc3)N2[C@@H](c2ccc(OCCOC(=O)[C@@H]3C[C@@H]4C(=O)N5CCC[C@H]5C(=O)N4[C@@H]3c3ccc(O)cc3)cc2)[C@]12C(=O)Nc1ccccc12 | -1.81
36 | C=CCC(OC(C)=O)[C@@H]1[C@@H](N(Cc2ccc(-c3ccccc3)cc2)C(=O)Cc2ccc(OC)cc2)c2cc(OCCCO)ccc2N1C(=O)c1ccc2ccccc2n1 (stereo partly drawn) | -0.36
37 | COC(=O)C(CC#Cc1ccc2c(c1)[C@]1(C(=O)N2)[C@H](C(=O)NC[C@H](O)c2ccccc2)[C@H]2C(=O)O[C@H](c3ccccc3)[C@H](c3ccccc3)N2[C@@H]1c1ccc(OCCO)cc1)C(=O)OC | -1.95
38 | COc1ccc(C(O)C2C=CC3C(=O)N(c4ccccc4)C(=O)C3N2Nc2ccc([N+](=O)[O-])cc2)cc1OCc1ccccc1 (stereo not drawn) | 0.872
39 | CC(=O)NCCCC[C@@H]1NC(=O)[C@@H]2C[C@H](C(=O)NCCCCN(C)C)[C@H](c3ccc(O)cc3)N2C1=O | -0.581
40 | CC(C)C(=C=CC[C@H](O)c1cccc(OCCO)c1)C[C@H](O)COCc1ccccc1 | -0.285
41 | CC(C)C(=C=CC[C@@H](O)c1ccccc1OCCO)C[C@@H](O)c1ccccn1 | -1.14
42 | O=C1O[C@@H](c2ccccc2)[C@@H](c2ccccc2)N2[C@@H](c3ccccc3OCCO)[C@]3(C(=O)Nc4ccc(C#CC5(O)CCCCCC5)cc43)[C@@H](C(=O)Nc3nc4ccccc4s3)[C@H]12 | -3.09
43 | C=CCN1C(=O)[C@]2(O[C@H](CCO)[C@@H]([Si](C)(C)c3ccc(OC)cc3)[C@@H]2C)c2cc(NC(=O)[C@H](C)O)ccc21 | -4.97
